Data on 15 molecules can be found in PubChem BioAssay (Tox21).

A number with no mark means an inactive call. Inconclusive results are not listed. Active and inactive are the calls of the source. Unless noted, calls come from the whole dose curve; as a rule, active = well fitted curve in the direction sought with a large enough effect in the repeat runs; inconclusive = weak or mixed curves; inactive = no such curve, though single readings can be large; an effect the other way counts as inactive or inconclusive.

Assay [1] can be described thus: qHTS assay to test for compound auto fluorescence at 535 nm (green) in HEK293 cells (AID 720680).
A short description of assay [2]: qHTS assay to test for compound auto fluorescence at 460 nm (blue) in HEK293 cell free culture (AID 720681). The method in brief:
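Blue fluorescence (Ex 405/Em 460 nm, triamterene-equivalent) was read immediately after pin transfer of compound or DMSO into medium (DMEM, 10% FBS) without cells.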

Assay [3] in a line: qHTS assay to test for compound auto fluorescence at 535 nm (green) in HEK293 cell free culture (AID 720682). The method in brief: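 Green-channel intensity (Ex/Em 485/535 nm) was recorded from compound-treated wells containing only DMEM with 10% FBS. Fluorescein provided the equivalency standard.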
Assay [4] in a line: qHTS assay to test for compound auto fluorescence at 590 nm (red) in HEK293 cell free culture (AID 720683). The procedure, abridged:
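Red-channel autofluorescence of compounds in culture medium (DMEM, 10% FBS), no cells, measured at 540/590 nm. Rose Bengal sodium is the reference fluorophore for equivalence.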

A short description of assay [5]: qHTS assay to test for compound auto fluorescence at 590 nm (red) in HepG2 cell free culture (AID 720684). The method in brief: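 Plate contents were MEM with 10% FBS plus test compound or DMSO, no cells. Fluorescence was recorded with 540 nm excitation and 590 nm emission.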
Assay [6] can be described thus: qHTS assay to test for compound auto fluorescence at 460 nm (blue) in HepG2 cell free culture (AID 720685). The method in brief: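 Compound (23 nL) or DMSO pinned into cell-free MEM with 10% FBS; blue fluorescence read at 405/460 nm excitation/emission, expressed as auto-fluorescence equivalency to triamterene.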
Assay [7] in a line: qHTS assay to test for compound auto fluorescence at 535 nm (green) in HepG2 cell free culture (AID 720686).
Assay [8] can be described thus: qHTS assay to test for compound auto fluorescence at 460 nm (blue) in HepG2 cells (AID 720687). The method in brief:
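Blue-channel autofluorescence (Ex/Em 405/460 nm, triamterene-equivalent) was measured after 1 hr compound exposure at 37 C, 5% CO2. Cells were HepG2, plated overnight at 37 C in MEM plus 10% FBS.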

Assay [9] has as its target Glucocorticoid receptor (Homo sapiens) (UniProt P04150). The assay can be described thus: qHTS assay to identify small molecule agonists of the glucocorticoid receptor (GR) signaling pathway (AID 720691; active = well fitted activation curve with a large enough effect in the signal ratio in the repeat runs, not every such curve was filed as active; the % refers to the signal ratio). The procedure, abridged:
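qHTS in GR-bla HeLa cells: 4 h settling at 37 C/5% CO2, 18 h compound incubation at 37 C, 2 h LiveBLAzer B/G FRET substrate at room temperature, fluorescence intensity measured.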

A short description of assay [10]: qHTS assay to identify small molecule antagonists of the glucocorticoid receptor (GR) signaling pathway - cell viability counter screen (AID 720693). Note: nearly all actives have a fitted effect of over 55% in size.
Assay [11] in a line: qHTS assay for identifying genotoxic compounds that show differential cytotoxicity against isogenic chicken DT40 cell lines with known DNA damage response pathways - Rad54/Ku70 mutant cell line (AID 743015). Note: nearly all actives have a fitted effect of over 60% in size. Note: potency is the fitted concentration of half-maximal effect.
The nature of assay [12]: qHTS assay to identify small molecule antagonists of the androgen receptor (AR) signaling pathway using the MDA cell line - cell viability counter screen (AID 743041; note: nearly all actives have a fitted effect of over 45% in size). The method in brief: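 R1881-driven MDA-kb2 AR-luc cells, 3,000/well, were dosed with library compounds for 16 h; cell health came from CellTiter-Fluor fluorescence in the reporter wells.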
Assay [13] is described as follows: qHTS assay for identifying genotoxic compounds that show differential cytotoxicity against isogenic chicken DT40 cell lines with known DNA damage response pathways - wild type cell line (AID 743012). Note: nearly all actives have a fitted effect of over 60% in size. Note: potency is the fitted concentration of half-maximal effect. The procedure, abridged: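 First, wild type DT40 cells were plated at 300 per well and equilibrated about 0.5 h at 37 C/5% CO2. Next, compounds in DMSO were added and exposure lasted 40 h. Finally, CellTiter-Glo was added for 30 min at room temperature and luminescence recorded.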

A short description of assay [14]: qHTS assay for identifying genotoxic compounds that show differential cytotoxicity against isogenic chicken DT40 cell lines with known DNA damage response pathways - Rev3 mutant cell line (AID 743014). Note: nearly all actives have a fitted effect of over 55% in size. Note: potency is the fitted concentration of half-maximal effect.
Assay [15] is described as follows: qHTS assay to identify small molecule antagonists of the androgen receptor (AR) signaling pathway - cell viability counter screen (AID 743033; note: nearly all actives have a fitted effect of over 45% in size).
Assay [16] deals with Glucocorticoid receptor (Homo sapiens) (UniProt P04150). Nature of the assay: qHTS assay to identify small molecule antagonists of the glucocorticoid receptor (GR) signaling pathway (AID 720692; active = well fitted inhibition curve with a large enough effect in the signal ratio in the repeat runs, not every such curve was filed as active; the % refers to the signal ratio). The procedure, abridged: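 Inhibition of glucocorticoid signalling is measured in HeLa cells with a GRE-controlled beta-lactamase reporter; cells are co-treated with compound and 5 nM dexamethasone (final) for 18 h before FRET substrate readout.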

Assay [17] concerns the target Androgen receptor (Homo sapiens) (UniProt P10275). The assay can be described thus: qHTS assay to identify small molecule antagonists of the androgen receptor (AR) signaling pathway (AID 743035; active = well fitted inhibition curve with a large enough effect in the signal ratio in the repeat runs, not every such curve was filed as active; the % refers to the signal ratio). The method in brief: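 Beta-lactamase FRET read (2 h RT incubation with LiveBLAzer B/G) following 16 h of compound plus R1881 treatment of AR-UAS-bla HEK293 cells, which had been pre-incubated 4 h at 37C.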

The target is the same in assay [18]. The assay can be described thus: qHTS assay to identify small molecule agonists of the androgen receptor (AR) signaling pathway (AID 743036; active = well fitted activation curve with a large enough effect in the signal ratio in the repeat runs, with a control signal flat, not every such curve was filed as active; the % refers to the signal ratio). The procedure, abridged: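 Cell-based FRET reporter assay: HEK293 line with a UAS-beta-lactamase construct, compounds added in DMSO, 16 h exposure at 37C, then 2 h substrate step at room temperature and fluorescence intensity read.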

Assay [19] shares this target. Nature of the assay: qHTS assay to identify small molecule agonists of the androgen receptor (AR) signaling pathway using the MDA cell line (AID 743040; note: nearly all actives have a fitted effect of over 20% in size). The method in brief:
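After a 5 h incubation at 37C and 0% CO2, MDA-kb2 reporter cells were dosed with compounds in DMSO and kept 16 h under the same conditions. Luciferase activity was then read as luminescence with ONE-Glo.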

Assay [20] has the same target. Nature of the assay: qHTS assay to identify small molecule antagonists of the androgen receptor (AR) signaling pathway using the MDA cell line (AID 743042; note: nearly all actives have a fitted effect of over 55% in size). The procedure, abridged:
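Antagonist mode: compounds plus R1881 agonist added to MDA-kb2 AR-luc cells, incubated 16 h at 37C. Luciferase reporter luminescence quantified, with multiplexed CellTiter-Fluor readout for cell viability.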
% is set by controls: 0 for no effect and ±100 for the full control effect.

Sequence of Androgen receptor (Homo sapiens) (P10275 whole entry, looked up): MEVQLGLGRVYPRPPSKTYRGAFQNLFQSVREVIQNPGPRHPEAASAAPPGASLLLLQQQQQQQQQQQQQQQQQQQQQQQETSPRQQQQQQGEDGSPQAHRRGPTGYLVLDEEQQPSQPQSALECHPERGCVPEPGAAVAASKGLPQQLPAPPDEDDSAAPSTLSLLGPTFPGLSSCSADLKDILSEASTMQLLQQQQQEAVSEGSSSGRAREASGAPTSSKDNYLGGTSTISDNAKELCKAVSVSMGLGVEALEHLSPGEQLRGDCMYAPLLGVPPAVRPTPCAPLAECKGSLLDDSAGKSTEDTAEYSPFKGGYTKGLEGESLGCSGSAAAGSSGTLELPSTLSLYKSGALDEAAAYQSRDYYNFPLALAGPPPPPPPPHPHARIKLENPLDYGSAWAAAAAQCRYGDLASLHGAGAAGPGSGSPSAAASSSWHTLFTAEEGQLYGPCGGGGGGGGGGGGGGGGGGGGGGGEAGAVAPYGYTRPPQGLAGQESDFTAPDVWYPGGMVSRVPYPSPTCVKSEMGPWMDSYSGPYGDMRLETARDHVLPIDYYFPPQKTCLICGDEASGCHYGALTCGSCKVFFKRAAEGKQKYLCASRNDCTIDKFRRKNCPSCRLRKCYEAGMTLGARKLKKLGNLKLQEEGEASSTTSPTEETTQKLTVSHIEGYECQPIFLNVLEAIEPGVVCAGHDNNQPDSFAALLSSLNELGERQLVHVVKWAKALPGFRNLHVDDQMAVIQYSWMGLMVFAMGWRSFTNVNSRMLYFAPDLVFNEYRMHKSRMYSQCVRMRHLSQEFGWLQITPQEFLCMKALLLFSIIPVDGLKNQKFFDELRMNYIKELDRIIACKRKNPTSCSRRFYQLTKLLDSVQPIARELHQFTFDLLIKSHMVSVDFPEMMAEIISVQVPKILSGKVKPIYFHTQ
Sequence of Glucocorticoid receptor (Homo sapiens) (P04150 whole entry, looked up): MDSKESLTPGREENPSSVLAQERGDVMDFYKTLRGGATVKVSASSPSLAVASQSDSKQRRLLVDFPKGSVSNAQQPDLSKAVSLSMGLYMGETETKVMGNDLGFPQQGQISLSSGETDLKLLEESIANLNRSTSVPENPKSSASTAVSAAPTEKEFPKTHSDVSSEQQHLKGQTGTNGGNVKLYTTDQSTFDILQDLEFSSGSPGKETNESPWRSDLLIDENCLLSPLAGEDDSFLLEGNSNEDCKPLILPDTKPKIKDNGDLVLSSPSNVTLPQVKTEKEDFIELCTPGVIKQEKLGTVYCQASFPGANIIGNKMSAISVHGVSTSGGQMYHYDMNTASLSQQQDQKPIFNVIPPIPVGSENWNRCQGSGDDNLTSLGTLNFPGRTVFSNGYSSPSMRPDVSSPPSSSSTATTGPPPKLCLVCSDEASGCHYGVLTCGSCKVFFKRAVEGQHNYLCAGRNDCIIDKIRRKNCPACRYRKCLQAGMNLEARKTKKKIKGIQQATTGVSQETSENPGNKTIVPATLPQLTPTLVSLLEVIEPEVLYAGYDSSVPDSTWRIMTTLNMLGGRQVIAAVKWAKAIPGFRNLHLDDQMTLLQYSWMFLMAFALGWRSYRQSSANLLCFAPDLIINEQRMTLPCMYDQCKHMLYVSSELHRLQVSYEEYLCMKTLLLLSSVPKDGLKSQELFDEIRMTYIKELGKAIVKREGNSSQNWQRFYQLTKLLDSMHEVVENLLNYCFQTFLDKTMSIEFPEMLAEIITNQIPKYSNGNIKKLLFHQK

As to `COc1cc(C(=O)NCc2ccc(OCCN(C)C)cc2)cc(OC)c1OC`, in assay [1], the fluorescence, % of fluorescein was -0.015% [at 18.6 µM]. The fluorescence, % of fluorescent control in [2] was -0.119% [at 18.6 µM]; in [4], 0.0108% [at 18.6 µM]; in [6] it was -0.0208% [at 18.6 µM]; in assay [8] it was 0.157% [at 18.6 µM]. Further, the activity change in assay [3] was -0.0621% [at 18.6 µM]. Moreover, in assay [5], the fluorescence, % of Rose Bengal was -0.58% [at 18.6 µM]. In addition, the fluorescence, % of fluorescein control in [7] is 0.123% [at 18.6 µM]. Besides, the Potency entry in [9], in assay [11] and in assay [12] was “inactive” each time. The result in [10] was inactive.
For `NC(=O)N1c2ccccc2CC(=O)c2ccccc21`, the call in assay [1], in [2], in assay [3], in assay [4], in assay [5] and in [6] was inactive. For the same molecule, the molecule was classed as inactive in assay [7], in assay [8], in assay [10] and in assay [15]. Moreover, the Potency in assay [13], in assay [14] and in [11] was 5.96 µM (active) in each case. Further, in [12], the Potency entry was “inactive”.
Regarding `O=C(c1ccccc1)C1(O)CCCCC1`, the result in [1], in assay [2], in assay [3], in assay [4], in assay [5] and in assay [6] was inactive. The outcome in assay [7], in assay [8] and in assay [15] was inactive. Also, the Potency entry in assay [13], in assay [14] and in assay [12] was “inactive” throughout.
`CC(=O)N[C@H]1[C@H]([C@H](O)[C@H](O)CO)OC(C(=O)O)=C[C@@H]1N=C(N)N`: the call in [1], in assay [2], in assay [3], in [4], in assay [5] and in assay [6] was inactive. The outcome in assay [7], in assay [10], in [15], in assay [18] and in assay [20] was inactive. The Potency entry in assay [9], in [16], in assay [13], in [14], in assay [11] and in assay [17] was “inactive” each time. In addition, the Potency result in [19] and in assay [12] was “inactive” each time.
Regarding `O=C(O)CNC(=O)c1ccccc1`, the call in assay [1], in assay [2], in assay [3], in [4], in assay [5] and in [6] was inactive. The result in assay [7] and in assay [15] was inactive. Further, the Potency entry in [9], in [13], in [14], in [11] and in assay [12] was “inactive” throughout.
As for `CO[C@@]1(NC(=O)CSC[C@@H](N)C(=O)O)C(=O)N2C(C(=O)O)=C(CSc3nnnn3C)CS[C@@H]21`, the outcome in assay [1], in assay [2], in [3], in assay [4], in assay [5] and in assay [6] was inactive. Further, the molecule was called inactive in assay [7], in [8], in assay [15], in [18] and in [20]. In addition, the Potency result in assay [14], in assay [11], in assay [19] and in assay [12] was “inactive” in each case.
With `CC(C)=CCC/C(C)=C/C#N`, the outcome in assay [1], in [2], in assay [3], in assay [4], in assay [5] and in assay [6] was inactive. Further, the call in assay [7], in assay [10] and in assay [15] was inactive. The Potency entry in assay [9], in [16] and in [12] was “inactive” throughout.
`CC(C)c1ccc2ncccc2c1`: the result in assay [1], in assay [2], in assay [3], in assay [4], in assay [5] and in assay [6] was inactive. The call in assay [7], in assay [10] and in assay [15] was inactive. Also, the Potency result in assay [14], in assay [11] and in [12] was “inactive” each time.
In the case of `O=S(=O)(O)c1cc(O)c(O)c(S(=O)(=O)O)c1`, the molecule was classed as inactive in [1], in assay [2], in [3], in assay [4], in assay [5] and in assay [6]. In addition, the result in [7], in assay [8], in [15], in assay [18] and in assay [20] was inactive. Also, the Potency entry in assay [13], in assay [14], in assay [11], in [17], in assay [19] and in assay [12] was “inactive” in each case.
In the case of `CCCO[Si](OCCC)(OCCC)OCCC`, the molecule was called inactive in assay [1], in assay [2], in assay [3], in assay [4], in [5] and in [6]. Besides, the molecule was called inactive in assay [7], in assay [10] and in [15]. The Potency entry in [9], in assay [16], in [13], in assay [11] and in assay [12] was “inactive” throughout.
For the molecule `Cc1ncc(COP(=O)(O)O)c(C=O)c1O`, the outcome in [1], in [2], in assay [3], in assay [4], in assay [5] and in [6] was inactive. For the same molecule, the result in assay [7], in assay [10] and in assay [15] was inactive. For the same molecule, the Potency entry in assay [9], in assay [16], in assay [11] and in assay [12] was “inactive” throughout.
As to `Cc1ccnc(NS(=O)(=O)c2ccc(N)cc2)n1`, in assay [1], the fluorescence, % of fluorescein was -0.0062% [at 18.6 µM]. The fluorescence, % of fluorescent control in assay [2] was -0.0731% [at 18.6 µM]; in assay [4], -0.145% [at 18.6 µM]; in assay [6] it was 0.0941% [at 18.6 µM]. For the same molecule, the activity change in assay [3] is 0.0378% [at 18.6 µM]. In assay [5], the fluorescence, % of Rose Bengal is 0.0665% [at 18.6 µM]. Moreover, in [7], the fluorescence, % of fluorescein control is 0.0314% [at 18.6 µM]. Moreover, the Potency entry in assay [9], in assay [16], in assay [14], in assay [11] and in [12] was “inactive” in each case. For the same molecule, the molecule was classed as inactive in [10] and in [15].
In the case of `Clc1cc(Cl)c(Cl)nc1Cl`, the outcome in [1], in assay [2], in assay [3], in assay [4], in assay [5] and in [6] was inactive. The outcome in assay [7], in assay [8] and in assay [15] was inactive. Moreover, the Potency result in assay [13], in assay [14], in assay [11] and in assay [12] was “inactive” in each case.
With `CCCCOCCOC(=O)CCCCCCCCC(=O)OCCOCCCC`, the call in assay [1], in [2], in [3], in assay [4], in [5] and in assay [6] was inactive. Also, the call in assay [7], in [8] and in [15] was inactive. Also, the Potency entry in [13], in assay [14], in assay [11] and in assay [12] was “inactive” throughout.
As for `O=C1c2ccccc2C(=O)c2cc(O)ccc21`, the result in [1], in assay [2], in [3], in assay [4], in assay [5] and in assay [6] was inactive. Besides, the molecule was called inactive in assay [7], in assay [8] and in assay [15]. The Potency result in assay [13] and in assay [12] was “inactive” throughout.
